NS1 function inh: inhibitors of influenza NS1 protein function. Potency, µM (series often up to 46.1 µM). 0.4% of 270,000 active. AID 2326; calls by dose curve; note: actives are rising curves; nearly all actives have a fitted effect of over 50% in size
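Recovery from NS1-induced slow growth read by OD600 in budding yeast switched to galactose assay medium (pH 6.0, -URA) at 1:100 dilution. Compound 23 nl per well; the matching strain lacking NS1 serves as control.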
Sm TGR block: inhibitors of Schistosoma mansoni thioredoxin glutathione reductase | Potency, µM (highest dose often 114 µM), usual class: inhibitors | AID 485364 | purified TGR, DTNB reduction, TNB absorbance 405 nm | 3% of 360,000 active; note: nearly all actives have a fitted effect of over 60% in size
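First, TGR (20 nM dispensed) and NADPH were mixed with compound. Second, a 15 min room-temperature incubation followed. Third, further NADPH and then DTNB were added to start the reaction. Finally, TNB absorbance was monitored kinetically.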
LmPK inhibitor: LmPK (Leishmania mexicana) enzyme inhibition. purified LmPK, Kinase-Glo ATP luminescence, 1 h. Potency, µM (titrated, usually from 57.5 µM), actives largely listed as inhibitors. 0.37% of 290,000 active. AID 1721
Target sequence (Q27686 whole entry, looked up): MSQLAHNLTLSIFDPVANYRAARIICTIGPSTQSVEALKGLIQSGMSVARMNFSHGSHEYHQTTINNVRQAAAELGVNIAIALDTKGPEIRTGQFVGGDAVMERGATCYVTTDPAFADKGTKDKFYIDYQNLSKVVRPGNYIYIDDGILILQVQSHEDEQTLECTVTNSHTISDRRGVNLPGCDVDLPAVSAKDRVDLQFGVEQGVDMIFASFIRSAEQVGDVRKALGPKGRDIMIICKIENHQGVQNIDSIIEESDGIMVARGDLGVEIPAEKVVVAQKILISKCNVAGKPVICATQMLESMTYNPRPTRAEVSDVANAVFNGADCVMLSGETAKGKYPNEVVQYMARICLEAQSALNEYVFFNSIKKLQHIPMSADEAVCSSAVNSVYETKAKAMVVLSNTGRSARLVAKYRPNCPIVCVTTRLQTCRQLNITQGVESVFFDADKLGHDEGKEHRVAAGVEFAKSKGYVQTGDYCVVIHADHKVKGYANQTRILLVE
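Purified LmPK (0.1 nM) converted ADP (0.1 mM) to ATP with PEP (0.5 mM) in imidazole buffer pH 7.2 with KCl and MgCl2, 1 h at room temperature. ATP was read by Kinase-Glo luminescence; data normalized to uninhibited and no-enzyme controls.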
TbPYK inhibitor: inhibitors of Trypanosoma brucei pyruvate kinase; Q57TT1; TbPYK enzyme, Kinase-Glo Plus ATP luminescence, 45 min; 0.12% of 410,000 active; Potency, µM (top dose mostly 76.8 µM), hits mostly inhibitors; note: nearly all actives have a fitted effect of over 50% in size
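Luminescence from Kinase-Glo Plus, added after a 45-minute room-temperature reaction, served as the end-point read-out. The enzyme and substrate were preincubated with compound before ADP (130 uM final) initiated turnover. Concentration-effect curves came from normalized qHTS data.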
RE007 growth inh: less growth of the S. pombe RE007 Vpr strain. S. pombe RE007 Vpr strain, BacTiter-Glo ATP luminescence, 24 h. Potency, µM (top dose mostly 92.2 µM), hits mostly inhibitors. 0.21% of 360,000 active. AID 651644; active = well fitted falling curve with a large enough effect; inconclusive = small, poorly fitted or top-dose-only effect; inactive = no such curve, though single readings can be large or run the other way; note: nearly all actives have a fitted effect of over 50% in size
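Fission yeast RE007 carrying one integrated HIV-1 vpr copy, seeded at OD 0.01 in PMG+AL medium with 23 nL pinned compound. Grown 24 h at 30 degrees; viability read by BacTiter-Glo luminescence after 5 min.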
SARS PLpro yeast: blocks SARS-CoV papain-like protease in a yeast assay. S. cerevisiae expressing SARS-CoV PLpro, growth rescue. Potency, µM (highest dose often 32.9 µM), most hits filed as activators. 0.19% of 330,000 active; calls by dose curve; note: nearly all actives have a fitted effect of over 55% in size
Numbers stand for hits; i = inactive; ? = inconclusive; nt = no result shown. Hits are enriched below; roughly 3.3% of the tested compounds scored in any of these assays. Unless noted, calls come from the whole dose curve; as a rule, active = well fitted curve in the direction sought with a large enough effect; inconclusive = small, poorly fitted or top-dose-only effect, or another doubt; inactive = no such curve, though single readings can be large; an effect the other way counts as inactive or inconclusive.

SMILES | NS1 function inh | Sm TGR block | LmPK inhibitor | TbPYK inhibitor | RE007 growth inh | SARS PLpro yeast
O=C1c2oc3ccccc3c(=O)c2C(c2ccc(O)cc2)N1Cc1ccc2c(c1)OCO2 (stereo unspecified) | nt | i | nt | i | nt | nt
CC(/C=C/c1ccco1)=N\NC(=O)c1cccnc1 | i | 35µM | i | i | i | i
Nc1nccnc1C(=O)OCC(=O)C12CC3CC(CC(C3)C1)C2 | nt | i | nt | i | i | i
CC1(C)Cc2[nH]c(=S)c(C#N)cc2CO1 | i | 31.6µM | i | ? | i | i
CSc1ccc(CNC(=O)Cc2csc3ccccc23)cc1 | nt | i | nt | i | nt | nt
COC(=O)C(CC(=O)c1ccc(Br)cc1)n1ccnc1 (stereo unspecified) | i | 0.28µM | 10µM | nt | nt | i
O=C(O)Cc1cccc(-c2cc(CCCCCCc3ccc(O[C@H]4O[C@H](CO)[C@@H](O)[C@H](O)[C@@H]4O)c(-c4cccc(CC(=O)O)c4)c3)ccc2O[C@H]2O[C@H](CO)[C@@H](O)[C@H](O)[C@@H]2O)c1 | nt | nt | nt | i | nt | nt
O=C(CCCn1c(=O)c2ccccc2n(Cc2ccc(F)cc2Cl)c1=O)NCCc1ccc(Cl)cc1 | nt | ? | nt | i | nt | nt
CC(C)(C)NC(=O)CSc1ncccc1-c1nc2ccccc2[nH]1 | i | i | i | i | i | i
O=C(C1=C[C@@H](c2ccc(Br)cc2)C[C@@H](OCCCCO)O1)N1CCN(Cc2ccccc2)CC1 | i | 20µM | i | i | i | i
CCCn1nc([N+](=O)[O-])c(C(C#N)c2nc3ccccc3s2)c(Cl)c1=O (stereo unspecified) | i | 1.3µM | ? | i | i | i
CC1(C)Oc2ccc3ccc(=O)oc3c2C(N2CCCCC2)C1O (stereo unspecified) | i | 35.5µM | i | i | i | i
c1ccc(OCCn2c(-c3ccco3)nc3ccccc32)cc1 | i | 8.9µM | i | ? | i | i
COc1ccc(NCc2cccn2-c2nnc(N3CCOCC3)s2)cc1OC | nt | 32µM | nt | i | nt | nt
Cc1ccccc1N1C(=O)CC(N(O)c2ccccc2)C1=O (stereo unspecified) | ? | 39.8µM | i | i | i | i
CCC1(C)Cc2c(sc3c2c2ncnn2c2nnc(SCC(=O)NCc4ccco4)n32)CO1 (stereo unspecified) | i | 45µM | i | i | i | i
CCCc1nn2c(=O)cc(COC(=O)c3ccccc3NC(=O)c3ccc(Cl)cc3)nc2s1 | nt | i | nt | i | nt | nt
CCc1ccccc1N1CSC2=C(C#N)C(c3ccccc3F)CC(=O)N2C1 (stereo unspecified) | 0.891µM | 17.8µM | i | 8.91µM | i | i
N#CC1(C#N)CC(C=O)=C(N)C1(C#N)CC(=O)C12CC3CC(CC(C3)C1)C2 (stereo unspecified) | i | 40µM | i | i | i | i
CCCC[n+]1c(C)sc2ccc(C)cc21 | i | i | i | i | i | i
O=C(c1ccco1)N1CCN(c2nc(C3CC3)nc3sc4c(c23)CCCC4)CC1 | i | 40µM | i | i | i | i
CCN(c1ccc(C)cc1C)S(=O)(=O)c1nnc(NC(=O)c2ccco2)s1 | i | 50µM | i | i | i | i
COc1ccccc1N(O)C1CC(=O)N(c2ccc(F)cc2)C1=O (stereo unspecified) | i | 3.55µM | i | i | i | i
CC(=O)NCCNC(=O)CCCn1c(=O)[nH]c2ccsc2c1=O | nt | i | nt | i | nt | nt
Cc1cc2nc(-c3cccnc3SCC(=O)NC3CC3)[nH]c2cc1C | nt | i | 14µM | nt | nt | i
SMILES | NS1 function inh | Sm TGR block | LmPK inhibitor | TbPYK inhibitor | RE007 growth inh | SARS PLpro yeast
Cc1nc2c(sc3nc4c(cc32)COC(C)(C)C4)c(=O)n1CC(=O)NCc1ccco1 | i | 39.8µM | i | i | i | i
O=C(NCc1cccnc1)[C@@H]1[C@@H](C(=O)O)[C@H]2CC[C@@H]1O2 | i | nt | nt | nt | nt | nt
CCOC(=O)c1cc(NC(=O)N(C)C2CCCCC2)c(C)nc1C | i | i | i | i | i | i
Cc1nc2nc(-c3cccnc3)nn2c(C)c1Cl | i | i | i | i | i | i
N#C/C=C/C(=C\Nc1ccc(Cl)cc1)S(=O)(=O)c1ccccc1 | i | ? | i | i | i | i
CC(/C=C/c1ccco1)=N\NC(=O)c1cc(Cl)ccc1O | i | 8.9µM | i | i | i | ?
CCCc1nc2c(sc3nc4c(cc32)COC(C)(C)C4)c(=O)n1Cc1ccco1 | i | 35.5µM | i | i | i | i
C=C1CCC2[C@](C)(CO)[C@H](O)CC[C@@]2(C)[C@@H]1/C=C/C1=CCOC1=O (stereo partly specified) | nt | ? | nt | i | i | i
Cc1c(N=Cc2ccc(Cl)o2)c(=O)n(-c2ccccc2)n1C | i | 22.4µM | i | i | i | i
COc1cccc(NCc2cccn2-c2nnc(N3CCC(C)CC3)s2)c1 | nt | i | nt | i | nt | nt
CCOC(=O)c1cc(NC(=O)N(CC)C2CCCCC2)c(C)nc1C | i | i | i | i | i | 14µM
COc1cc(OC)c2c(C)c(CC(=O)NCc3ccccc3OC)c(=O)oc2c1 | nt | i | nt | i | nt | nt
Cc1cc(C(=O)N/N=C/c2ccco2)n[nH]1 | i | i | i | i | i | i
CCC(Sc1nncn2c1cc1oc(C)cc12)C(=O)Nc1ccc(F)cc1 (stereo unspecified) | nt | i | nt | i | nt | nt
COc1ccc(C(=O)Nc2ccccc2)cc1S(=O)(=O)NCc1ccco1 | i | 45µM | i | i | i | i
COc1ccc(NCc2c(O)ccc3ccccc23)cc1 | i | nt | nt | nt | nt | nt
O=c1oc2cc(O)ccc2s1 | nt | i | nt | i | i | nt
N[C@@H](Cc1cc(Br)c(O)c(Br)c1)C(=O)O | i | 25µM | i | nt | nt | i
COc1ccc(CNC(=O)c2cnc3sc(N4CCCCCC4)nn3c2=O)cc1 | nt | i | nt | i | nt | nt
COc1ccc(Cl)cc1NC(=O)C(C)n1nnc2sc3c(c2c1=O)CCCC3 (stereo unspecified) | nt | i | nt | i | nt | nt
CCS(=O)(=O)N1CCc2cc(C(=O)N3CCN(c4ccc(OC)cc4)CC3)ccc21 | nt | i | nt | i | nt | nt
COc1ccc2ccccc2c1C1CC(=O)N2CN(Cc3ccco3)CSC2=C1C#N (stereo unspecified) | i | 5.62µM | i | ? | i | i
Oc1ccc2ccccc2c1CN1CC=C(c2ccccc2)CC1 | nt | 22µM | i | i | i | i
C[C@H]1CCC[C@@H](O)CCC/C=C/c2cc(O)cc(O)c2C(=O)O1 | i | i | i | i | i | i
CC(C)[C@H](NC(=O)[C@@H]1CSC2c3ccccc3C(=O)N21)C(=O)NCc1ccco1 (stereo partly specified) | i | 45µM | i | i | i | i

Compound activity as filed in PubChem.
